Data published in PubChem BioAssay AID624088 (Broad Institute, 2012).

assay: nuclear b-catenin accumulation in U2-OS cells – cell-based, PathHunter, beta-gal complementation, dry powder, orthogonal assay for GSK3b inhibitor project, dose response (AID 624088); details: U2-OS PathHunter beta-catenin translocation, beta-gal luminescence, 6 h; series mostly up to 26 µM; activity change, negative = active: at the top concentration;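 active means fitted potency no more than ten times the top tested concentration; inactive means fitted potency more than ten times the top tested concentration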

Activity change, negative = active, inactive:
Cc1[nH]nc2c1C(C1CCCCC1)C1=C(CC(C)(C)CC1=O)N2 (stereo not given) -2.42%
COc1ccccc1C1C2=C(CC3(CCCCC3)CC2=O)Nc2n[nH]c(C)c21 (stereo not given) -10.4%
Cc1[nH]nc2c1[C@H](c1ccccc1C(F)(F)F)C1=C(CC(C)(C)CC1=O)N2 -8.73%
COc1ccccc1[C@H]1C2=C(CC(C)(C)CC2=O)Nc2n[nH]c(C(F)(F)F)c21 -21.2%
COc1ccc(-c2nn(-c3ccccc3)cc2CO)cc1 3.06%
COc1ccccc1C1C2=C(CCC(C)(C)C2=O)Nc2n[nH]c(C)c21 (stereo not given) -2.98%
O/N=C/c1cn(-c2ccccc2)nc1-c1ccc(Cl)cc1 -6.62%
Cc1[nH]nc2nc3c(cc12)C(=O)CC(C)(C)C3 -0.088%
Cc1[nH]nc2c1C(C)C1=C(CC(C)(C)CC1=O)N2 (stereo not given) -6.12%
Cc1[nH]nc2c1C(C1CC1)C1=C(CC(C)(C)CC1=O)N2 (stereo not given) 0.6%
COc1ccccc1C1C2=C(CC(C)(C)CC2=O)Nc2n[nH]c(-c3ccccc3)c21 (stereo not given) -5.82%
COc1ccc(-c2nn(-c3ccccc3)cc2C(=O)O)cc1 -5.37%
COc1ccccc1-c1c2c(nc3n[nH]c(C)c13)CCC2=O 3.68%
COc1ccccc1C1C2=C(CCCC2=O)Nc2n[nH]c(C)c21 (stereo not given) 2.27%
Cc1ccccc1C1C2=C(CC(C)(C)CC2=O)Nc2n[nH]c(C)c21 (stereo not given) -13.1%
Cc1[nH]nc2c1C(c1ccc(C(F)(F)F)cc1)C1=C(CC(C)(C)CC1=O)N2 (stereo not given) -0.417%
COc1ccccc1C1C2=C(CC(C)(C)CC2=O)Nc2ccccc21 (stereo not given) 3.16%
COc1ccccc1[C@@H]1C2=C(CC(C)(C)CC2=O)Nc2n[nH]c(C)c21 -8.38%
COc1ccccc1C1C2=C(CC(C)(C)CC2=O)Nc2onc(C)c21 (stereo not given) 4.28%
COc1ccccc1C1C(C(C)=O)=C(C)Nc2n[nH]c(C)c21 (stereo not given) -3.19%
